Reference: paper PMC5540273 (PLoS ONE, 2017)
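Note: kd values determined as follow-up on hits from a single-replicate KINOMEscan panel screen.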

The compounds below were run on T1, GRK3.
T1 construct: gene ADRBK2
Work on Nc1nccc2scc(-c3ccc4c(c3)CCN4C(=O)Cc3ccccc3)c12 [GSK2576924] yielded a Kd greater than 10000 nM.
Compound Cc1nn2c(=O)cc(N3CCOCC3)nc2n1Cc1cccc(Cl)c1Cl [GSK2342769] has a Kd greater than 10000 nM.
O=C(Nc1n[nH]c2nc(-c3ccccc3)c(Cl)cc12)C1CC1 [SB-734909] gave a Kd greater than 10000 nM.

The compounds below were run on GSK3A.
With CCCC(=O)Nc1n[nH]c2ncc(-c3cccc4ccccc34)cc12 [SB-642057] the Kd was 360 nM.
COc1ccc(-c2coc3ccc(-c4nnc(SCc5cccc(C#N)c5)o4)cc23)cc1 showed a Kd of 150 nM.
Compound Nc1n[nH]c2nnc(-c3ccccc3)c(-c3ccccc3)c12 [GW554060] has a Kd of 300 nM.
Work on O=C(Nc1n[nH]c2nc(-c3ccccc3)c(Cl)cc12)C1CC1 [SB-734909] yielded a Kd of 390 nM.
In the case of O=C(Nc1n[nH]c2nc(-c3ccccc3)c(Br)cc12)C1CC1 [SB-708998], the Kd is reported as 410 nM.
With CCS(=O)c1ccc(-c2coc3ccc(-c4nnc(C)o4)cc23)cc1 (stereo not drawn) the Kd was 260 nM.
